Unmarked numbers belong to inactive results. The rule behind the calls is not given here.

These results are taken from PubChem BioAssay.

The target in this assay is Pantothenate synthetase (Mycobacterium tuberculosis (strain ATCC 25618 / H37Rv)) (UniProt P9WIL5). As to the kind of experiment: Recombinant Mtb pantothenate synthetase (PanC) inhibitors, coupled enzyme, confirmatory (AID 375).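 Note: 0% = full reaction with vehicle and 100% = no enzyme background.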 As to conditions: coupled enzyme assay; at 10 µM, active compounds read high.
Sequence of Pantothenate synthetase (Mycobacterium tuberculosis (strain ATCC 25618 / H37Rv)) (P9WIL5 whole entry, looked up): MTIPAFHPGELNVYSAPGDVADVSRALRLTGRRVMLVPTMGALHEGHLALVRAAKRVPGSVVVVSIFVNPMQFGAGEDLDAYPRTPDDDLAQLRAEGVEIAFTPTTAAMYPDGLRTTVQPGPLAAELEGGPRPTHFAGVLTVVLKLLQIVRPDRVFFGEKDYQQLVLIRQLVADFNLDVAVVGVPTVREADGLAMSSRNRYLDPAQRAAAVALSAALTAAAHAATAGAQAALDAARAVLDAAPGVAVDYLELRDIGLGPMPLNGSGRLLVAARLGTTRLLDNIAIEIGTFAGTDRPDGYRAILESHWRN
For the molecule `Cn1c(=O)cc(SCC(=O)NCc2cccnc2)c2ccccc21`, the inhibition is 4%.
The result for `CN(C)c1ccc(NC(=O)c2ccncc2)c2ccccc12` reads 6%; that for `CCOC(=O)c1cc2c(=O)n3ccccc3nc2n(Cc2ccccc2)c1=N`, 0%.
For `Cc1ccc(-c2noc(CN3CCN(c4ccccc4F)CC3)n2)cc1` the value was 0%.
The result for `CC[N+](C)(CC)CCOC(=O)C(O)(c1ccccc1)C1CCCCC1` (configuration not stated) reads 0%; that for `CCS(=O)(=O)N1CCC(C(=O)N2CCOCC2)CC1`, 2%; that for `CC(=O)Nc1ccc(S(=O)(=O)n2cnc(C)c2)cc1`, 3%.
With `Cc1ccc(CCNC(=O)C2CCN(S(=O)(=O)c3c(C)nn(C)c3C)CC2)cc1`, the inhibition is 0%.
The result for `O=C(CSc1nc(O)c(Cc2ccccc2)c(=O)[nH]1)Nc1ccccc1` reads 0%.
Turning to `Cn1cc(C(=O)NC2CCCCCCC2)c(=O)c2cc(S(=O)(=O)N3CCCC3)ccc21`, the inhibition was 0%.
In the case of `Cc1ccc(S(=O)(=O)N(CC(=O)N2CCC(C(N)=O)CC2)Cc2ccc(F)cc2)cc1`, the inhibition was 0%.
For `COc1ccc(-c2nnc3ccc(SC(C(C)=O)C(C)=O)nn23)cc1OC` the value was 2%; for `COc1cc(C)c(-c2cc(C(=O)O)c(C)o2)cc1C(C)C`, 0%; for `Cn1c(CN2CCOCC2)nnc1SCC(=O)NCCc1ccccc1`, 0%.
With `Cn1c2c(c(=O)n(C)c1=O)C(NC(=O)C(C)(C)C)(C(F)(F)F)C(=O)N2` (configuration not stated), the inhibition is 0%.
As to `O=C(Nc1ccc2c(c1)OCCO2)c1ccco1`, the inhibition is 5%.
The result for `Cc1cc(C)c(C(=O)Nc2ccc(S(=O)(=O)Nc3onc(C)c3C)cc2)c(C)c1` reads 8%.

Usually inhibition stands for the drop in the measured response relative to a control, in per cent.
